Test [1] relates to Human papillomavirus type 1a protein E7 (residues 44-93). The test can be described thus: HPV1a E7 fragment binders on microarrays, primary screen, biochemical, small-molecule microarray, residues 44-93, 635 nm fluorescence (AID 1108).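 Also: E7 fragment applied at 1 µg/mL in TBST for 1 h at 4 C; score combines spot fluorescence with its signal to noise ratio.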 The settings on record: small-molecule microarray binding, fluorescence 635 nm; higher = more signal.
The nature of test [2]: modulators of HCV replicon luciferase signal, primary screen, HCV replication inhibitor project, Huh7 cells, luciferase reporter (AID 1109).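 Also: huh7 hepatoma cells harbouring a luciferase neomycin HCV replicon reporter; luciferase luminescence as measure of HCV replicon replication; test concentration not given here.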 The settings on record: 48 h, higher = more signal.
For test [3], the target named is Left-right determination factor 2 (Homo sapiens) (UniProt O00292). The experiment in a line: LEFTY2 binders on small-molecule microarrays, primary screen, biochemical, small-molecule microarray, 635 nm fluorescence scan (AID 1110). Conditions: LEFTY2 binding, higher = more signal.
For test [4], the target named is Calmodulin-1 (Homo sapiens) (UniProt P0DP23). The experiment in a line: CALM1 binders on microarrays, EGTA buffer, profiling panel, biochemical, small-molecule microarray, Cy5-labelled CALM1 (AID 1111).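 Also: labelled calmodulin applied in Tris saline Tween buffer holding calcium plus EGTA and DTT.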 Conditions: Cy5-CALM1 binding fluorescence, higher = more signal.
For test [5] the target is unchanged. The experiment in a line: calcium-bound CALM1 binders on microarrays, profiling panel, artefact control for SMM control-protein annotation, biochemical, small-molecule microarray, Cy5-labelled CALM1, plus calcium (AID 1112).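 Also: score merges spot fluorescence with signal to noise from triplicate slides.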 Conditions: Cy5-CALM1 binding fluorescence, higher = more signal.
Test [6] can be described thus: small-molecule microarray binders of probe aWnt5a, primary screen, biochemical, biotinylated probe, 635/667 nm fluorescence (AID 1113).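 Also: score merges 667 nm fluorescence intensity with signal-to-noise per printed feature.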 The settings on record: higher = more signal.
Test [7] can be described thus: small-molecule microarray binders of probe aShh, primary screen, biochemical, biotinylated probe, 635/667 nm fluorescence (AID 1114).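 Also: probe is biotin-labelled aShh protein from a stem cell growth factor screen; measures binding of labelled protein to compounds printed on the slide; score merges feature fluorescence at 667 nm with signal-to-noise.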 The settings on record: higher = more signal.
Test [8] in a line: small-molecule microarray binders of probe aNog, primary screen, biochemical, biotinylated probe, 635/667 nm fluorescence (AID 1115).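 Also: probe is biotinylated aNog protein used at 0.15 µg/mL for 1 h at 4 C; z-score combines 667 nm fluorescence of each spot with its signal to noise.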 The settings on record: higher = more signal.
Test [9] concerns the target Torsin-1A-interacting protein 1 (Homo sapiens) (UniProt Q5JTV8). The test can be described thus: LAP1 binders from COS7 cell lysate, primary screen, small-molecule microarray, 635/667 nm fluorescence (AID 1116). The settings on record: COS7-hLAP1 lysate binding, 635 nm fluorescence, higher = more signal.
The target in test [10] is Alpha-bungarotoxin (Bungarus multicinctus) (UniProt P60615). The test can be described thus: alpha-bungarotoxin binders on microarray, profiling panel, artefact control for SMM control protein annotation, biochemical, small-molecule microarray, Alexa647 label, 635/667 nm fluorescence (AID 1117). Conditions: alpha-BTX-A647 binding fluorescence, higher = more signal.

Structures are written as SMILES.

Sequence of Left-right determination factor 2 (Homo sapiens) (O00292 whole entry, looked up): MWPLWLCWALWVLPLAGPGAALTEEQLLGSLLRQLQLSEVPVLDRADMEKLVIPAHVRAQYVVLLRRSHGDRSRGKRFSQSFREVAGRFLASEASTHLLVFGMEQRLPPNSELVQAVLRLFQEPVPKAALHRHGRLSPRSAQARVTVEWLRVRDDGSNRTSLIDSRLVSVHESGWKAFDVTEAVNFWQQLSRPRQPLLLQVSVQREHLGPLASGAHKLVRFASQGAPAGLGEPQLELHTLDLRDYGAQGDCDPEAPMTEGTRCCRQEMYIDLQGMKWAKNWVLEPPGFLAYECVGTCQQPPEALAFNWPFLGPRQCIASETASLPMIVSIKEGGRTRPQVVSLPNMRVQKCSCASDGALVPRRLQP
Sequence of Alpha-bungarotoxin (Bungarus multicinctus) (P60615 whole entry, looked up): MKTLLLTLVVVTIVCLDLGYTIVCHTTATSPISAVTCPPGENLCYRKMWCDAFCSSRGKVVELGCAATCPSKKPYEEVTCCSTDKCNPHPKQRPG
Sequence of Torsin-1A-interacting protein 1 (Homo sapiens) (Q5JTV8 whole entry, looked up): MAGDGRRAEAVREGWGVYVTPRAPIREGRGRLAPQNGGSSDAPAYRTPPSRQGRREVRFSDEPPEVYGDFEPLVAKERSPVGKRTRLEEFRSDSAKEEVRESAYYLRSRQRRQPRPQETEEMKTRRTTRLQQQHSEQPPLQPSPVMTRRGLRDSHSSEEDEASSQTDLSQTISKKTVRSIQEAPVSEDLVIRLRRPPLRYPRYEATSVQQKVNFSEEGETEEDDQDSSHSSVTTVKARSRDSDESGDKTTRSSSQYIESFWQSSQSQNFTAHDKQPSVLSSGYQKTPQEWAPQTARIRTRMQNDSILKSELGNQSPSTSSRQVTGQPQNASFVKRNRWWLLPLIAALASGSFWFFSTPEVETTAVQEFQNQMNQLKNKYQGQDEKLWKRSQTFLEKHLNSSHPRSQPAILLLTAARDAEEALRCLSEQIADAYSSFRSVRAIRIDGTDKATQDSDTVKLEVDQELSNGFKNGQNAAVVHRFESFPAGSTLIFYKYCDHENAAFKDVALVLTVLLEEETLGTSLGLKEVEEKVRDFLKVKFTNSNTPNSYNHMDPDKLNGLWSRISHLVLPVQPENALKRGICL

`C[C@H]1C2=C3C(CC[C@H]4C(OCc5ccc(F)cc5C(F)(F)F)OC[C@](C)([C@@H]34)N(C(=O)OC(C)(C)C)C2)C(CO)C1CO` (stereo not given in full): the composite z-score in [1] is 1.34; in [3], -0.593; in test [4], 2.4; in [5] it was 0.861; in test [6], 0.114; in test [7] it was 0.255. The values for the composite z-score in [8], in test [9] and in test [10] were -0.697, 0.222 and 0.671, respectively. The compound also came in with a z-score in test [2] of -2.81.
As to `COCCOC(=O)N1C(=O)[C@@]2(c3ccccc31)[C@H](c1ccc(OCCO)cc1)N1[C@H](c3ccccc3)[C@H](c3ccccc3)OC(=O)[C@H]1[C@@H]2C(=O)Nc1nc2ccccc2s1`, the composite z-score was 1.34 in test [1]; 0.492 in test [3]; 1.68 in test [4]; 0.397 in test [5]; 0.0431 in test [6]; -0.0769 in test [7]. Besides, the composite z-score in test [8] worked out at 0.516; in [9] it was 0.903; in [10], 1.13. The compound also displayed a z-score in test [2] of -1.33.
As to `CCCCC(=C=CC[C@@H](O)c1ccc(OCCO)cc1)C[C@@H](O)COCc1ccccc1`, the composite z-score was -0.548 in test [1]; 0.141 in [3]; -0.686 in [4]; -0.244 in test [5]; 0.0044 in test [6]; 0.0796 in test [7]. Also, the composite z-score in test [8] was -0.213; in test [9] it was 1.89; in test [10], -0.324. The z-score in [2] was -1.45.
On to `COc1cc(CO)cc(I)c1O[C@H]1C=C(C(=O)NCCO)C[C@@H](N(Cc2ccc(F)cc2)C(=O)C2CCCO2)[C@@H]1O` (stereo not given in full), for which the composite z-score is -0.284 in test [1]; 0.407 in [3]; -0.0131 in [4]; -0.402 in [5]; -0.124 in test [6]; -0.338 in [7]. The results for the composite z-score in [8], in [9] and in test [10] were -0.0312, -0.0829 and 0.988, respectively. In [2], this compound registered a z-score of 0.561.
For `NC(=O)N1C(=O)C2C(C1=O)C1C=C(c3ccc(CO)cc3)C2C(C2CC2)N1Cc1sc2ccccc2c1Cl` (stereo not given), the composite z-score in [1] came out at 0.0882; in test [3] it was 1.27; in test [4], 0.867; in test [5] it was 0.163; in test [6], 0.272; in [7], 0.0756. For the same compound, the composite z-score in test [8] was 0.264; in test [9] it was 1.9; in test [10], 2.12. Further, the z-score in test [2] is -1.39.
On to `COCCOC(=O)N1C(=O)[C@@]2(c3cc(C#CC4(O)CCCCCC4)ccc31)[C@H](c1ccccc1OCCO)N1[C@H](c3ccccc3)[C@H](c3ccccc3)OC(=O)[C@H]1[C@@H]2C(N)=O`, for which the composite z-score in [1] is -0.389; in [3], 0.844; in test [4] it was 1.06; in test [5], 0.0078; in [6] it was -0.101; in test [7] it was 0.337. Further, the composite z-score was 0.347 in test [8], 0.425 in [9] and 1.72 in [10]. The z-score in test [2] is -3.33.
Turning to `C=CCOC(=O)[C@H]1[C@@H]2C(=O)O[C@@H](c3ccccc3)[C@@H](c3ccccc3)N2[C@@H](c2ccc(OCCOC(=O)[C@H]3C[C@H]4C(=O)N[C@@H](Cc5ccccc5)C(=O)N4[C@H]3c3ccc(O)cc3)cc2)[C@]12C(=O)Nc1ccc(I)cc12`, the composite z-score was 1.39 in [1]; 0.537 in test [3]; 0.43 in [4]; 0.0144 in [5]; 0.0169 in test [6]; -0.333 in [7]. For the same compound, the composite z-score in [8] was -0.174; in test [9], 0.791; in [10] it was 0.897. The compound also displayed a z-score in test [2] of -1.41.
`CN(C)CCCNC(=O)[C@@H]1c2ccccc2C(=O)N(Cc2ccc(OC(F)(F)F)cc2)[C@H]1c1ccc(CO)cc1`: the composite z-score in test [1] was 1.35; in test [3], -0.0765; in test [4], -0.226; in [5], -0.919; in test [6], 0.0003; in test [7], 0.0278. Further, the composite z-score was -0.309 in test [8], 0.724 in test [9] and 0.243 in [10]. This compound also had a z-score in test [2] of -2.08.
As to `COCCOC(=O)N1C(=O)[C@@]2(c3ccccc31)[C@H](C(=O)N1CCN(c3ncccn3)CC1)[C@H]1C(=O)O[C@H](c3ccccc3)[C@H](c3ccccc3)N1[C@@H]2c1ccc(OCCO)cc1`, the composite z-score in test [1] was 1.41; in [3], 0.708; in test [4] it was 0.89; in [5], 0.316; in test [6], -0.0944; in test [7], 0.0639. Also, the composite z-score in [8] amounted to 0.612; in [9], 1.03; in [10], 1.11. In addition, the z-score in test [2] was -1.42.
`C[C@]12C(=O)N(CCCCCCO)[C@@H]3C(=O)N(c4ccc(Cl)cc4)CC=CC31O[C@@H]1/C=C\CCCOC(=O)C12` (stereo not given in full): the composite z-score in test [1] is -0.358; in test [3] it was -1; in [4], -0.821; in test [5], -0.559; in test [6], 0.0297; in test [7] it was -0.0813. Besides, the results for the composite z-score in test [8], in [9] and in [10] were 0.782, 0.121 and -0.0604, respectively. The compound further displayed a z-score in test [2] of -0.67.
Take `[N-]=[N+]=Nc1ccccc1C[C@]1(C(=O)NCc2ccccc2)N=C(c2ccc(OCCCO)cc2)O[C@H]1c1ccccc1`: the composite z-score in [1] is 1.08; in test [3], -0.397; in [4] it was 2.03; in test [5], 0.848; in test [6], 0.0357; in test [7] it was 0.28. The composite z-score in [8] worked out at 1.85; in test [9], 1.39; in test [10], 1.77. The same compound had a z-score in [2] of -1.58.
Take `Cc1ccc(S[C@]2(C(=O)NC(C)C)CC(=O)N(C3Cc4ccccc4C3)[C@@H]2c2ccc(CO)cc2I)cc1`: the composite z-score in test [1] was -0.803; in [3], -2.04; in [4], -0.625; in test [5] it was -1.08; in test [6], -0.596; in [7], -0.291. The results for the composite z-score in [8], in test [9] and in [10] were -1.12, -0.664 and -0.365, respectively. This compound also had a z-score in test [2] of -2.19.
Take `[N-]=[N+]=Nc1ccccc1[C@H]1OC(c2ccc(OCCCO)cc2)=N[C@@]1(CCS(=O)(=O)c1ccccc1)C(=O)N1CCCCC1`: the composite z-score was 1.44 in test [1]; -0.149 in test [3]; 1.48 in [4]; 0.956 in test [5]; -0.0165 in [6]; 0.184 in test [7]. The composite z-score is 0.0127 in test [8], 1.27 in [9] and 2.21 in [10]. The same compound had a z-score in test [2] of -1.05.
For the compound `COCC(=C=CC[C@H](O)c1ccc(OCCO)cc1)C[C@H](O)COCc1ccccc1`, the composite z-score in [1] is 0.486; in test [3], 0.32; in [4], -0.0904; in test [5], -0.847; in test [6] it was -0.0718; in test [7], -0.279. The composite z-score is -0.302 in test [8], 1.52 in [9] and 0.439 in test [10]. The z-score in [2] was -0.313.
On to `CC(C)OC(=O)CC(=O)CC(O)c1cccc(C#N)c1` (stereo not given), for which the composite z-score is 1.32 in [1]; -0.0472 in test [3]; 0.552 in test [4]; 0.252 in test [5]; -0.0944 in [6]; -0.16 in test [7]. Besides, the composite z-score in test [8] was -0.0956; in [9], 1.39; in test [10], 0.684. This compound showed a z-score in test [2] of -0.664.
Take `O=C(CCCCCCC(=O)Nc1ccccc1)N/N=C/c1ccccc1`: the composite z-score was -0.162 in [1]; 0.229 in [3]; -0.507 in [4]; -0.491 in test [5]; -0.18 in [6]; 0.0224 in [7]. Moreover, the composite z-score in test [8] was -0.216; in test [9] it was 0.255; in test [10] it was -0.454. This compound also returned a z-score in test [2] of -0.529.
`Cc1ccc(S[C@]2(C(=O)NCC(C)C)CC(=O)N(Cc3ccccc3Cl)[C@@H]2c2ccc(CO)cc2I)cc1`: the composite z-score is 0.409 in test [1]; -1.16 in test [3]; -0.363 in [4]; -0.0595 in [5]; 0.31 in test [6]; -0.221 in test [7]. In addition, the composite z-score in test [8] was 0.515; in test [9] it was 0.359; in test [10], 1.48. Moreover, in test [2], the z-score is -1.55.

Source of the values: PubChem BioAssay.
